Data on 58 molecules can be found in PubChem BioAssay AID652017 (The Scripps Research Institute Molecular Screening Center, 2013).

Out of some 370,000 compounds screened, about 3,800 (1%) were called active. The list comes from a sample in which actives are over-represented; it also holds similar structures and randomly drawn compounds. Values without a mark were called inactive. No stated cut-off is given here; in the data, active means activation above about 7.8%; inactive means the rest.

A short description of the test: SMARCA2 (BRM) function activators, primary screen, cell-based, luminescence, high throughput (AID 652017).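 Further: 0% = vehicle wells and 100% = reference activator wells.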 To be noted: MG213 cells, MMTV-luciferase reporter, dexamethasone, overnight; at 9.1 µM; hits give high values. In general terms: A reporter such as luciferase makes a cellular process visible.
On to `Cc1ccccc1C1=N/C(=C/c2cccnc2)C(=O)O1`, for which the activation is 10.3% (active).

Consider `C=CC[C@]12C[C@@]3(O[C@H](c4ccc(C(F)(F)F)cc4)N=C3C[C@H](c3ccc(OC)cc3)[C@H]1C)N(C1CCN(Cc3ccccc3)CC1)C2=O`, for which the activation was -1.14%.

On to `CC1CN(Cc2ccco2)C(=S)N(c2ccccc2)C1=O` (stereo not drawn), for which the activation was -1.86%.

As to `Cc1ccc(-n2c(SCC(=O)Nc3ccc(S(=O)(=O)Nc4nccs4)cc3)nnc2-c2ccncc2)cc1`, the activation is -0.03%.

Consider `CC1C(=O)Nc2ccccc2N1C(=O)c1c(F)cccc1F` (stereo not drawn), for which the activation is 0.63%.

In the case of `Cc1nc2ccc(C(=O)N3CCN(C(=O)C(C)(C)C)CC3)cc2n1C1CCCC1`, the activation is -3.37%.

Consider `O=C(CSc1nc2sc3c(c2c(=O)n1-c1ccccc1)CCCC3)NN=Cc1ccc(OCc2ccccc2)cc1`, for which the activation was -2.96%.

On to `Cc1ncn2cc(-c3ccc(Cl)cc3Cl)[nH]c(=O)c12`, for which the activation was 5.25%.

On to `CN1CCc2c(sc3c2c(NCc2ccco2)nc2nnnn23)C1`, for which the activation was 0.32%.

Take `COc1ccc(N=C(C)c2sc3ccccc3c2O)cc1`: the activation is 11.4% (active).

Consider `CCc1ccccc1N1CN(Cc2ccco2)CNC1=S`, for which the activation is -4.87%.

Turning to `Cc1cccc(OC(C)C(=O)N2CCc3ccccc3C2)c1` (stereo not drawn), the activation was -2.36%.

For `CC1(C)O[C@@H]2CC3C4C[C@H](F)C5=CC(=O)C=CC5(C)C4C(O)CC3(C)[C@]2(C(=O)CO)O1` (stereo partly drawn), the activation was -1.35%.

Regarding `CC1=NNC(=O)C1CC(=O)N/N=C/c1ccncc1` (stereo not drawn), the activation is -3.81%.

Consider `CCOc1ccc(-n2c(SCC(=O)Nc3cc(C)c(NC(=O)c4ccccc4)cc3OC)nnc2-c2cccs2)cc1`, for which the activation is -4.31%.

On to `CN(C(=O)CC1C(=O)NCCN1Cc1ccc2ccccc2c1)C1CCOCC1` (stereo not drawn), for which the activation is -1.84%.

Consider `Cn1c2ccc(F)cc2c2nnc(NN)nc21`, for which the activation was 11.8% (active).

Turning to `CC(=O)Nc1ccc(Nc2nc3c(S(=O)(=O)c4ccc(C)c(C)c4)nnn3c3ccccc23)cc1`, the activation was 0.7%.

Take `O=C(NCCCN1CCCCCC1)c1ccc(N2CCCC2=O)cc1`: the activation is 1.14%.

As for `COc1ccc(CN2C/C(=C/c3ccccc3)N3C(=O)C[C@@H](c4ccccc4)N=C23)c(OC)c1`, the activation is -4.07%.

As to `CCCCNC(=O)C[C@H]1C(=O)N(Cc2ccc(OC)cc2)C2=CCCC[C@@]21C(=O)OCC`, the activation is -1.43%.

For the molecule `O=C(Cn1c(=O)sc2ccccc21)Nc1ccc2c(c1)OCCO2`, the activation was -0.22%.

In the case of `COc1ccc(CSc2nnc(SCC(=O)Nc3ccccc3C(F)(F)F)s2)cc1`, the activation is -1.77%.

Turning to `O=C(C[C@H]1CC[C@@H](NC(=O)c2ccncc2)[C@@H](CO)O1)NCC1CC1`, the activation was -1.73%.

`O=C(CCCCCCCC(=O)N1CCCCC1)N1CCCCC1`: the activation was -4.31%.

Consider `CC(=O)Nc1ccc(Nc2c3ccccc3nc3ccccc23)cc1`, for which the activation is 8.59% (active).

For `COCC(=O)N[C@@H]1C[C@@H]2O[C@@H](CO)CC[C@@H]2O[C@@H]1CCc1ccc(-c2ccccc2)cc1`, the activation is 0.63%.

For `O=S(=O)(Cc1ccccc1)c1nc2ccccc2n1Cc1ccccn1`, the activation was 7.86% (active).

As to `Cc1cccc(C(=O)Nc2c(-c3ccc(F)cc3)nc3ncccn23)c1`, the activation is -2.99%.

Turning to `C=CC(=O)OCCOCCOCCOCCOC(=O)C=C`, the activation is 13.1% (active).

In the case of `CCCn1nc(C(=O)Nc2ccc3nc(C)sc3c2)c2ccccc2c1=O`, the activation is 11.4% (active).

Regarding `O=C(NCc1cccs1)C1CCN(S(=O)(=O)c2ccccc2[N+](=O)[O-])CC1`, the activation is -3.33%.

As for `COc1ccnc(C(=O)N2CCC(Oc3cccnc3)CC2)c1`, the activation was 3.85%.

For `COc1ccc(CN2C(=O)N3Cc4cc(OC)ccc4C3CS2(=O)=O)cc1` (stereo not drawn), the activation is -5.55%.

For the molecule `CCCSC(=S)NC1CCS(=O)(=O)C1` (stereo not drawn), the activation is 8.13% (active).

As for `COc1ccc(S[C@]2(C(=O)N(C)C)CC(=O)N(c3ccc(OC)cc3)[C@@H]2c2ccc(OC)cc2)cc1`, the activation was 2.23%.

Regarding `COc1nc(N=C(N)N)nc2c(C)cccc12`, the activation was 5.28%.

`COC(=O)/C=C/C(=O)NCc1ccco1`: the activation is 1.96%.

As for `Cc1ccnc(-n2sc3ccccc3c2=O)n1`, the activation was 1.96%.

As for `COc1ccc(OC)c(NC(=O)c2cccc(S(=O)(=O)N3CCN(C(C)=O)CC3)c2)c1`, the activation was -1.12%.

As to `Cn1c(-c2ccc(C(F)(F)F)cc2)cc2onc(-c3ccccc3)c2c1=O`, the activation was 5.26%.

As to `CCCCN(CC)C(=S)Nc1ccc2nc3n(c(=O)c2c1)CCCCC3`, the activation is -4.18%.

As for `COC(=O)c1ccc(/C=C/c2c(-c3ccc(OC)cc3)sc3ccccc23)cc1`, the activation is 3.05%.

On to `CC(C)CSc1nnc(-c2cccnc2)n1Cc1ccccc1`, for which the activation is -4.95%.

`O=S1(=O)c2c(NCc3ccco3)cccc2Oc2ccccc2CN1Cc1cn(Cc2cccc(C(F)(F)F)c2)nn1`: the activation was -3.67%.

Take `Cc1ccc(C(=O)Nc2nc3ccc(Cl)cc3s2)o1`: the activation is 12.3% (active).

As for `CCNC(=S)N1CCN(S(=O)(=O)c2ccc(Cl)s2)CC1`, the activation was -1.32%.

Regarding `CC(=O)n1cc([C@H]2C=C(C(=O)N3CCOCC3)O[C@@H](OCc3ccc(CO)cc3)C2)c2ccccc21`, the activation is -0.72%.

In the case of `CC(C)(C)C(=O)CSc1nc2ccccc2o1`, the activation was 8.4% (active).

On to `CN(C)S(=O)(=O)c1ccc2oc(SCC(=O)Nc3ccccc3F)nc2c1`, for which the activation is 12% (active).

Turning to `NC(=O)Cc1ccc2sc(-c3ccccc3)nc2c1`, the activation is 2.7%.

For the molecule `COCCOC1CCN(C(=O)c2ccc(OC)c(OC3CCN(C(C)C)CC3)c2)CC1`, the activation is -1.95%.

Consider `Cn1c(Cc2cccs2)nnc1SCC(=O)Nc1ccccc1`, for which the activation was 4.18%.

For the molecule `Cc1ccc(C)c(NC(=O)CCS(=O)(=O)c2ccccc2)c1`, the activation is 0.55%.

Turning to `O=S1(=O)C[C@@H](N2CCN(CCO)CC2)[C@H](COCc2ccccc2)N1`, the activation was -4.94%.

In the case of `O=C1/C(=C\c2ccc([N+](=O)[O-])cc2)CS(=O)(=O)C/C1=C/c1ccc([N+](=O)[O-])cc1`, the activation was 16.5% (active).

With `Cc1ccc(Cn2cc(CN3[C@@H](CC(C)C)COc4ccc(Cl)cc4S3(=O)=O)nn2)cc1`, the activation is 0.91%.

In the case of `Cc1ccccc1NC(=O)COC(=O)c1ccc(Sc2ncn[nH]2)c([N+](=O)[O-])c1`, the activation was -3.59%.
